Hits are enriched below; roughly 19% of the tested compounds scored in any of these assays.
HT1080NT lethal: kills 2HG-producing HT-1080-NT fibrosarcoma cells. HT-1080-NT fibrosarcoma viability, CellTiter-Glo ATP luminescence, 48 h. Potency, µM (top dose mostly 46.1 µM), inactives show top-dose activity, negative = less viability, hits mostly cytotoxic. 360,000 compounds, 1.6% hits;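 also: NT is the 2HG producing partner of a matched IDH1 knockdown line; potency is read from the fitted curve at half-maximal effect; 0% = DMSO-treated cells and -100% = media-only wells without cells; nearly all actives have a fitted effect of over 55% in size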
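750 cells/well, RPMI + 5% FBS; 2 h settle, compound pin-transfer, 48 h at 37 degrees C. CellTiter-Glo 10 min RT, luminescence. Normalized to DMSO and media-only wells.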
DT40 TDP1 CPT: DT40-hTDP1 cell growth loss with CPT; chicken DT40 Tdp1-/-;hTDP1 cells + 20 nM CPT, ATP luminescence, 48 h; Potency, µM (highest dose often 46.2 µM), for the others: top-dose activity change, negative = growth inhibition, usual class: inhibitors; 420,000 compounds, 12% hits; AID 686979; also: potency is read from the fitted curve at half-maximal effect; nearly all actives have a fitted effect of over 55% in size
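Cell growth measured by CellTiter-Glo luminescence after a minimum 48 h, 37 C compound exposure with 20 nM CPT in Tdp1-knockout DT40 cells stably expressing hTDP1, seeded 400/well; qHTS titration format.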
HT1080 IDH1KD tx: toxicity to HT-1080 IDH1 knockdown cells (counter line). Potency, µM (series often up to 46.1 µM), inactives show at the highest dose activity, negative = toxicity, hits mostly cytotoxic. AID 686971. HT-1080 IDH1 knockdown viability, ATP luminescence, 48 h. 360,000 compounds, 2% hits;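 also: potency is read from the fitted curve at half-maximal effect; 0% = DMSO wells and -100% = cell-free medium wells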
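Luminescent ATP read-out (CellTiter-Glo, 10 min at room temperature) after 48 h compound exposure at 37 °C gave viability of IDH1-knockdown HT-1080 cells. Activity was normalised to DMSO and cell-free wells, then fitted as concentration-response curves.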
TDP1 cell noCPT: qHTS for Inhibitors of human tyrosyl-DNA phosphodiesterase 1 (TDP1): qHTS in cells in absence of CPT; Potency, µM (titrated, usually from 46.2 µM), without a hit: top-dose activity change, negative = growth inhibition, usual class: inhibitors; 420,000 compounds, 15% hits; AID 686978, 2013; DT40 Tdp1-/- hTDP1 cells, no CPT, ATP luminescence, 48 h; also: potency is read from the fitted curve at half-maximal effect; nearly all actives have a fitted effect of over 55% in size
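Growth of hTDP1-complemented DT40 Tdp1-knockout cells is measured by ATP luminescence after at least 48 hr compound exposure at 37 °C, with DMSO substituting for the 20 nM CPT used in the parallel screen.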
IL-1B inflam inh: inflammasome signaling inhibition, IL-1 beta readout. 360,000 compounds, 4.7% hits. activity change, % at 57.5 µM. AID 743279. THP-1 LPS/ATP IL-1B secretion, AlphaLISA, 16 h; hits give low values; in the data active = activity change below about -50%; inconclusive = mostly about -30% to -49%
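THP-1 cells pretreated 1 hr with compounds (up to 57.5 uM final), then stimulated with LPS (250 ng/mL final) plus ATP (1.25 mM final); secreted IL-1B measured by AlphaLISA after 16 hr, decreased signal indicating inhibition.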
Numbers without * were called inactive; ? = inconclusive; . = no result shown. Unless noted, calls follow the shape of the dose curve; as a rule, active = well fitted curve in the direction sought with a large enough effect; inconclusive = small, poorly fitted or top-dose-only effect, or another doubt; inactive = no such curve, though single readings can be large; an effect the other way counts as inactive or inconclusive. Unless noted, % is scaled to controls: 0 for no effect and ±100 for the full control effect.

SMILES	HT1080NT lethal	DT40 TDP1 CPT	HT1080 IDH1KD tx	TDP1 cell noCPT	IL-1B inflam inh
CC1(C)N=C(N)N=C(N)N1c1ccc(Oc2ccc(Cl)cc2)c(Cl)c1	2.3µM*	2.6µM*	1.3µM*	1.5µM*	-86*
Cn1cc(S(=O)(=O)c2ccccc2)c(=O)c2cc(F)c(N3CCCCC3)cc21	.	-25%	.	-24%	.
CCOc1ccc(N=Cc2ccc([N+](=O)[O-])cc2)c(O)c1	-19%	23µM*	-14%	12µM*	-52*
O=C(CCCOc1ccc(Cl)cc1Cl)Nc1ccc(O)cc1C(=O)O	5%	14%	-9%	0%	20
COc1ccc(CNC(=O)C(c2ccco2)N(C(=O)Cc2cccs2)c2cccnc2)cc1 (stereo not drawn)	18%	?	4%	?	0
CCCCC(=O)O[C@H]1CC[C@H]2[C@@H]3CCc4cc(O)ccc4[C@H]3CC[C@]12C	21µM*	?	?	?	7
CCN(CC)CCN(C(=O)c1cc2c(ccc3ccccc32)oc1=O)c1nc2cc3c(cc2s1)OCCO3	?	18µM*	?	21µM*	-61*
COc1ccc(NC(=O)C2CCCC2)cc1S(=O)(=O)N1CCOCC1	1%	13%	7%	11%	-12
COc1cc(-c2nnc(NC(=O)CCS(=O)(=O)c3ccc(F)cc3)o2)cc(OC)c1OC	-4%	?	?	18µM*	6
CC(=O)O/N=C1\C(=O)N(Cc2ccc(C)cc2)c2ccccc21	?	-11%	?	?	-94*
O=C(Cn1c(-c2ccccc2)noc1=O)Nc1ccc(N2CCCCCC2)cc1	-6%	16µM*	?	18µM*	3
CCOC(=O)N1CCN(C(=O)Cc2cccc3ccccc23)CC1	13%	-18%	7%	?	7
O=c1[nH]c(=O)c2nc(-c3ccc(Cl)cc3)cnc2[nH]1	-14%	-23%	-5%	?	-5
COc1cc(OC)c(NC(=O)N2CCc3c([nH]c4ccccc34)C2c2ccccc2F)cc1Cl (stereo not drawn)	.	18µM*	.	23µM*	.
Cc1ccc(S(=O)(=O)N2CCC(C(=O)Nc3ccc(S(=O)(=O)N4CCCC4)cc3)CC2)cc1	-11%	?	-22%	15µM*	-9
O=C(NCC(F)(F)F)c1[nH]c(C(F)(F)F)nc1-c1ccccc1	13%	3%	7%	-6%	-8
COc1ccc(NC(C)C(=O)N/N=C/c2cc(Br)ccc2OC)cc1 (stereo not drawn)	-4%	-4%	1%	-6%	-22
NC(=O)c1cc2ccccc2o/c1=N\NC(=O)c1ccco1	15%	?	8%	?	?
CCCn1c(SCC(=O)c2cc(C)n(-c3ccc4c(c3)OCO4)c2C)n[nH]c1=O	-11%	23µM*	-19%	6.5µM*	9
Cc1ccc(-n2[nH]c(C)c(C=NC34CN5CN(CN(C5)C3)C4)c2=O)cc1C	?	9.2µM*	?	21µM*	-3
CCNC(=O)N1CCCC(C(=O)c2ccc(C(F)(F)F)cc2)C1 (stereo not drawn)	1%	?	7%	?	0
Cc1sc2ncnc(N3CCC(C(=O)Nc4ccc(Cl)c(Cl)c4)CC3)c2c1C	-2%	?	-2%	?	-7
Cc1ccc(S(=O)(=O)N(C)C)cc1NC(=S)N1CCN(Cc2ccc3c(c2)OCO3)CC1	-1%	15µM*	-1%	16µM*	30
Cc1ccc(C(=O)N2CCC3(CC2)Oc2ccc(Cl)cc2C(=O)C32CC(c3ccc(Cl)cc3)=NO2)s1 (stereo not drawn)	4%	-3%	3%	1%	-4
O=C(NNC(=O)c1ccc(-c2ccccc2)cc1)c1ccccc1	-1%	-18%	2%	-6%	-10
SMILES	HT1080NT lethal	DT40 TDP1 CPT	HT1080 IDH1KD tx	TDP1 cell noCPT	IL-1B inflam inh
COc1ccc(OC)c(N/C(=N/C(=S)Nc2ccccc2)Nc2nc(C)cc(C)n2)c1	6%	?	6%	8.2µM*	-2
CC(C)(C)c1ccc(Cn2c(=N)n(CC(O)c3ccco3)c3ccccc32)cc1 (stereo not drawn)	23µM*	2.6µM*	21µM*	2.6µM*	-67*
O=C(NCCN1CCOCC1)c1ccc(N2CCCC2)c([N+](=O)[O-])c1	-14%	-3%	-3%	1%	0
N=c1n(CC(=O)c2cccs2)c2ccccc2n1Cc1ccccc1	-6%	16µM*	-5%	16µM*	-7
O=C(COC(=O)c1cc(Br)ccc1O)NC12CC3CC(CC(C3)C1)C2	0%	-4%	11%	-1%	7
CNC(=O)c1cc(C(=O)c2c(Cl)cccc2Cl)c[nH]1	5%	-6%	5%	0%	-1
O=C(c1nc2ccc(Cl)cn2c1CNCC[C@@H]1C[C@@H]2C=C[C@H]1C2)N1CCCCCCC1	?	?	?	?	-72*
Cc1ccc(NC(=O)C(c2ccccc2)c2ccccc2)nc1	-5%	21µM*	-10%	?	-8
CCc1ccc(CCC(=O)Nc2ccc(Cl)cc2)o1	-14%	-12%	?	-3%	-19
COc1cccc(C(O)c2nc(-c3ccc(Cl)cc3)cs2)c1 (stereo not drawn)	?	?	?	?	1
CC1=NN(c2ccccc2)C(=O)/C1=C\c1ccc(Oc2ccc([N+](=O)[O-])cc2[N+](=O)[O-])cc1	21µM*	?	10µM*	?	-29
CCC(C)(C)NC(=O)/C=C/c1cccs1	7%	-27%	8%	2%	-9
Cc1cccc(Cc2cnc(NC(=O)C3=NCCN3)s2)c1	?	-86%	-20%	23µM*	3
CCc1ccc(C(=O)N/N=C/c2ccncc2)s1	0%	-7%	5%	-19%	?
CNC(=O)/C(C#N)=C/c1c(N2CCN(c3ccc(OC)cc3)CC2)nc2c(C)cccn2c1=O	0%	?	-3%	?	?
Cc1ccc(NC(=O)CCCN2C(=O)COc3ccc(C)cc32)c(C)c1	.	?	.	12µM*	.
O=C(NCCCN1CCOCC1)c1ccc(N2CCOCC2)c([N+](=O)[O-])c1	5%	1%	2%	4%	4
Cc1ccc(C2=NC(C(F)(F)F)(C(F)(F)F)c3c(n(-c4ccc(F)cc4)c(=O)[nH]c3=O)N2)cc1	-3%	23µM*	-2%	23µM*	36
COc1ccc(C)cc1Nc1nc(N)c2cc(OC)c(OC)cc2n1	?	4.6µM*	18µM*	23µM*	-92*
Cc1ccc(S(=O)(=O)N(C)c2ccc(C(=O)N3CCc4ccccc4C3)cc2)cc1	4%	?	-6%	?	-62*
COc1ccc(/C=N/Nc2ccc([N+](=O)[O-])cc2)cc1O	-27%	?	?	?	-66*
Cc1ccc(OCC(=O)NNC(=O)C(C)Sc2ncnc3sc(C)c(C)c23)cc1 (stereo not drawn)	-1%	1%	3%	-19%	0
CCOc1ccc(Br)cc1S(=O)(=O)Nc1cccc(S(=O)(=O)N(C)c2ccccc2)c1	-9%	-21%	-27%	-27%	10
CCc1nc2c(OCC(N)=O)cccn2c1N(C)C(=O)C(C)C	?	-11%	11%	-10%	30

Screening results: PubChem BioAssay, National Center for Advancing Translational Sciences (NCATS)
